# Measured values from the supplement of paper PMC8728848.
# Many of the other results were omitted from the sample, so the strongest signals are more common in it than they were.
# Columns and labels:
# Assay in all cases: glycan array binding signal (z-score within array); higher = stronger binding
# Conditions in all cases: glycan notation: IUPAC condensed, linker removed
# [1] = biological target: Fuc(a1-2)Gal(b1-3)GlcNAc(b1-2)Man(a1-3)[Fuc(a1-2)Gal(b1-3)GlcNAc(b1-2)Man(a1-6)]Man(b1-4)GlcNAc(b1-4)GlcNAc
# Procedure, shortened: (§1)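 Arrays were curated from the Consortium for Functional Glycomics database, 3228 in total, and kept only where the protein sequence was available. Binding is expressed as a within-array Z-score. This score was averaged across arrays of the same protein sequence at different concentrations or buffers and across linkers, and negative values can be read as non-binding.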
# [2] = biological target: Fuc(a1-2)Gal(b1-4)GlcNAc(b1-3)GalNAc
# Procedure, shortened: as §1
# [3] = biological target: Fuc(a1-2)[Gal(a1-3)]Gal(b1-4)Glc
# Procedure, shortened: as §1
# [4] = biological target: Fuc(a1-2)[GalNAc(a1-4)]Gal(b1-4)GlcNAc
# Procedure, shortened: as §1
# [5] = biological target: Fuc(a1-3)[Gal(b1-4)]GlcNAc(b1-3)Gal(b1-3)[Fuc(a1-4)]GlcNAc
# Procedure, shortened: as §1
# [6] = biological target: Fuc(a1-3)[Gal3S(b1-4)]Glc
# Procedure, shortened: as §1
# [7] = biological target: Fuc(a1-3)[GalNAc(b1-4)]GlcNAc6S
# Procedure, shortened: as §1
# Gal(a1-3)GalNAc = biological target: Gal(a1-3)GalNAc
# Procedure, shortened: as §1
# Gal(a1-6)Glc = biological target: Gal(a1-6)Glc
# Procedure, shortened: as §1
# Gal(b1-3)GalNAc = biological target: Gal(b1-3)GalNAc
# Procedure, shortened: as §1
# [8] = biological target: Gal(b1-3)GlcNAc(a1-3)Gal(b1-4)GlcNAc
# Procedure, shortened: as §1
# [9] = biological target: Gal(b1-3)GlcNAc(b1-3)Gal(b1-4)GlcNAc(b1-2)Man(a1-3)[Gal(b1-3)GlcNAc(b1-3)Gal(b1-4)GlcNAc(b1-2)Man(a1-6)]Man(b1-4)GlcNAc(b1-4)GlcNAc
# Procedure, shortened: as §1
# [10] = biological target: Gal(b1-3)GlcNAc(b1-3)Gal(b1-4)GlcNAc(b1-6)[Gal(b1-3)GlcNAc(b1-3)]Gal(b1-4)Glc
# Procedure, shortened: as §1
# [11] = biological target: Gal(b1-3)[Fuc(a1-4)]GlcNAc(b1-3)Gal(b1-4)[Fuc(a1-3)]GlcNAc
# Procedure, shortened: as §1
# Gal(b1-4)Gal = biological target: Gal(b1-4)Gal
# Procedure, shortened: as §1
# [12] = biological target: Gal(b1-4)GlcNAc(b1-2)Man(a1-3)[Man(a1-6)]Man(b1-4)GlcNAc(b1-4)GlcNAc
# Procedure, shortened: as §1
# [13] = biological target: Gal(b1-4)GlcNAc(b1-3)Gal(b1-4)GlcNAc(b1-3)Gal(b1-4)GlcNAc(b1-2)Man(a1-3)[Gal(b1-4)GlcNAc(b1-3)Gal(b1-4)GlcNAc(b1-3)Gal(b1-4)GlcNAc(b1-2)Man(a1-6)]Man(b1-4)GlcNAc(b1-4)GlcNAc
# Procedure, shortened: as §1
# [14] = biological target: Gal(b1-4)GlcNAc(b1-3)Gal(b1-4)GlcNAc(b1-3)Gal(b1-4)GlcNAc(b1-3)Gal(b1-4)GlcNAc(b1-3)Gal(b1-4)GlcNAc(b1-2)Man(a1-3)[Gal(b1-4)GlcNAc(b1-3)Gal(b1-4)GlcNAc(b1-3)Gal(b1-4)GlcNAc(b1-3)Gal(b1-4)GlcNAc(b1-3)Gal(b1-4)GlcNAc(b1-2)Man(a1-6)]Man(b1-4)GlcNAc(b1-4)GlcNAc
# Procedure, shortened: as §1
# [15] = biological target: Gal(b1-4)GlcNAc(b1-3)Gal(b1-4)GlcNAc(b1-3)Gal(b1-4)GlcNAc(b1-3)Gal(b1-4)GlcNAc(b1-3)Gal(b1-4)GlcNAc(b1-2)Man(a1-3)[Gal(b1-4)GlcNAc(b1-3)Gal(b1-4)GlcNAc(b1-3)Gal(b1-4)GlcNAc(b1-3)Gal(b1-4)GlcNAc(b1-3)Gal(b1-4)GlcNAc(b1-2)Man(a1-6)]Man(b1-4)GlcNAc(b1-4)[Fuc(a1-6)]GlcNAc
# Procedure, shortened: as §1
# [16] = biological target: Gal(b1-4)GlcNAc(b1-3)Gal(b1-4)GlcNAc(b1-3)Gal(b1-4)GlcNAc(b1-3)Gal(b1-4)GlcNAc(b1-3)Gal(b1-4)GlcNAc(b1-2)[Gal(b1-4)GlcNAc(b1-3)Gal(b1-4)GlcNAc(b1-3)Gal(b1-4)GlcNAc(b1-3)Gal(b1-4)GlcNAc(b1-3)Gal(b1-4)GlcNAc(b1-6)]Man(a1-6)[Gal(b1-4)GlcNAc(b1-3)Gal(b1-4)GlcNAc(b1-3)Gal(b1-4)GlcNAc(b1-3)Gal(b1-4)GlcNAc(b1-3)Gal(b1-4)GlcNAc(b1-2)Man(a1-3)]Man(b1-4)GlcNAc(b1-4)[Fuc(a1-6)]GlcNAc
# Procedure, shortened: as §1
# [17] = biological target: Gal(b1-4)GlcNAc(b1-6)Gal(b1-4)GlcNAc
# Procedure, shortened: as §1
# Gal3S(b1-4)GlcNAc = biological target: Gal3S(b1-4)GlcNAc
# Procedure, shortened: as §1
# Gal6S(b1-3)GlcNAc = biological target: Gal6S(b1-3)GlcNAc
# Procedure, shortened: as §1
# GalNAc(b1-4)GlcNAc = biological target: GalNAc(b1-4)GlcNAc
# Procedure, shortened: as §1
# [18] = biological target: GlcNAc(b1-2)[GlcNAc(b1-6)]Man(a1-6)[GlcNAc(b1-4)][GlcNAc(b1-2)Man(a1-3)]Man(b1-4)GlcNAc(b1-4)GlcNAc
# Procedure, shortened: as §1
# [19] = biological target: GlcNAc(b1-3)Gal(b1-4)GlcNAc(b1-3)Gal(b1-4)GlcNAc(b1-3)Gal(b1-4)GlcNAc(b1-3)Gal(b1-4)GlcNAc(b1-2)Man(a1-3)[GlcNAc(b1-3)Gal(b1-4)GlcNAc(b1-3)Gal(b1-4)GlcNAc(b1-3)Gal(b1-4)GlcNAc(b1-3)Gal(b1-4)GlcNAc(b1-2)Man(a1-6)]Man(b1-4)GlcNAc(b1-4)[Fuc(a1-6)]GlcNAc
# Procedure, shortened: as §1
# GlcNAc(b1-4)GlcNAc = biological target: GlcNAc(b1-4)GlcNAc
# Procedure, shortened: as §1
# Kdn(a2-3)Gal(b1-4)Glc = biological target: Kdn(a2-3)Gal(b1-4)Glc
# Procedure, shortened: as §1
# Kdn(a2-3)Gal(b1-4)GlcNAc = biological target: Kdn(a2-3)Gal(b1-4)GlcNAc
# Procedure, shortened: as §1
# Man(a1-2)Man(a1-3)Man = biological target: Man(a1-2)Man(a1-3)Man
# Procedure, shortened: as §1
# [20] = biological target: Man(a1-2)Man(a1-3)[Man(a1-2)Man(a1-6)]Man(a1-6)[Man(a1-2)Man(a1-2)Man(a1-3)]Man
# Procedure, shortened: as §1
# [21] = biological target: Neu5Ac(a2-3)Gal(b1-3)GalNAc(b1-3)Gal(a1-4)Gal(b1-4)Glc
# Procedure, shortened: as §1
# [22] = biological target: Neu5Ac(a2-3)Gal(b1-3)GlcNAc(b1-6)GalNAc
# Procedure, shortened: as §1
# [23] = biological target: Neu5Ac(a2-3)Gal(b1-3)[Fuc(a1-4)]GlcNAc(b1-3)Gal(b1-3)[Fuc(a1-4)]GlcNAc
# Procedure, shortened: as §1
# [24] = biological target: Neu5Ac(a2-3)Gal(b1-4)GlcNAc(b1-2)Man(a1-3)[Neu5Ac(a2-6)Gal(b1-4)GlcNAc(b1-2)Man(a1-6)]Man(b1-4)GlcNAc(b1-4)GlcNAc
# Procedure, shortened: as §1
# [25] = biological target: Neu5Ac(a2-3)Gal(b1-4)GlcNAc(b1-2)[Neu5Ac(a2-3)Gal(b1-4)GlcNAc(b1-4)]Man(a1-3)[GlcNAc(b1-4)][Neu5Ac(a2-3)Gal(b1-4)GlcNAc(b1-2)[Neu5Ac(a2-3)Gal(b1-4)GlcNAc(b1-6)]Man(a1-6)]Man(b1-4)GlcNAc(b1-4)GlcNAc
# Procedure, shortened: as §1
# [26] = biological target: Neu5Ac(a2-3)Gal(b1-4)GlcNAc(b1-3)Gal(b1-4)GlcNAc(b1-3)[Neu5Ac(a2-3)Gal(b1-4)GlcNAc(b1-3)Gal(b1-4)GlcNAc(b1-6)]GalNAc
# Procedure, shortened: as §1
# [27] = biological target: Neu5Ac(a2-3)Gal(b1-4)[Fuc(a1-3)]GlcNAc(b1-2)Man
# Procedure, shortened: as §1
# [28] = biological target: Neu5Ac(a2-3)[GalNAc(b1-4)]Gal(b1-4)GlcNAc
# Procedure, shortened: as §1
# [29] = biological target: Neu5Ac(a2-6)Gal(b1-4)GlcNAc(b1-3)Gal(b1-4)[Fuc(a1-3)]GlcNAc(b1-3)Gal(b1-4)[Fuc(a1-3)]GlcNAc
# Procedure, shortened: as §1
# [30] = biological target: Neu5Ac(a2-8)Neu5Ac(a2-8)Neu5Ac
# Procedure, shortened: as §1
# Neu5Gc(a2-3)Gal(b1-4)Glc = biological target: Neu5Gc(a2-3)Gal(b1-4)Glc
# Procedure, shortened: as §1
# [31] = biological target: Neu5Gc(a2-3)Gal(b1-4)[Fuc(a1-3)]GlcNAc
# Procedure, shortened: as §1
# [32] = biological target: Neu5Gc(a2-8)Neu5Gc(a2-6)Gal(b1-4)GlcNAc
# Procedure, shortened: as §1
binder,measurement,setting,value
Als3-2 (Candida albicans) (protein) KTITGVFNSFNSLTWSNAATYNYKGPGTPTWNAVLGWSLDGTSASPGDTFTLNMPCVFKFTTSQTSVDLTAHGVKYATCQFQAGEEFMTFSTLTCTVSNTLTPSIKALGTVTLPLAFNVGGTGSSVDLEDSKCFTAGTNTVTFNDGGKKISINVDFERSNVDPKGYLTD,glycan array binding signal (z-score),[1],7.12
same,glycan array binding signal (z-score),[2],9.17
same,glycan array binding signal (z-score),[3],-0.338
same,glycan array binding signal (z-score),[4],-0.444
same,glycan array binding signal (z-score),[5],3.23
same,glycan array binding signal (z-score),[6],-0.64
same,glycan array binding signal (z-score),[7],0.076
same,glycan array binding signal (z-score),Gal(a1-3)GalNAc,-0.308
same,glycan array binding signal (z-score),Gal(a1-6)Glc,-0.625
same,glycan array binding signal (z-score),Gal(b1-3)GalNAc,-0.398
same,glycan array binding signal (z-score),[8],-0.203
same,glycan array binding signal (z-score),[9],2.3
same,glycan array binding signal (z-score),[10],-0.603
same,glycan array binding signal (z-score),[11],-0.461
same,glycan array binding signal (z-score),Gal(b1-4)Gal,-0.552
same,glycan array binding signal (z-score),[12],0.449
same,glycan array binding signal (z-score),[13],3.26
same,glycan array binding signal (z-score),[14],5.24
same,glycan array binding signal (z-score),[15],3.26
same,glycan array binding signal (z-score),[16],3.16
same,glycan array binding signal (z-score),[17],1.11
same,glycan array binding signal (z-score),Gal3S(b1-4)GlcNAc,0.36
same,glycan array binding signal (z-score),Gal6S(b1-3)GlcNAc,3.68
same,glycan array binding signal (z-score),GalNAc(b1-4)GlcNAc,0.934
same,glycan array binding signal (z-score),[18],-0.7
same,glycan array binding signal (z-score),[19],3.13
same,glycan array binding signal (z-score),GlcNAc(b1-4)GlcNAc,0.531
same,glycan array binding signal (z-score),Kdn(a2-3)Gal(b1-4)Glc,-0.075
same,glycan array binding signal (z-score),Kdn(a2-3)Gal(b1-4)GlcNAc,-0.528
same,glycan array binding signal (z-score),Man(a1-2)Man(a1-3)Man,-0.511
same,glycan array binding signal (z-score),[20],-0.73
same,glycan array binding signal (z-score),[21],-0.583
same,glycan array binding signal (z-score),[22],1.45
same,glycan array binding signal (z-score),[23],-0.524
same,glycan array binding signal (z-score),[24],-0.401
same,glycan array binding signal (z-score),[25],3.2
same,glycan array binding signal (z-score),[26],6.15
same,glycan array binding signal (z-score),[27],0.73
same,glycan array binding signal (z-score),[28],-0.449
same,glycan array binding signal (z-score),[29],-0.584
same,glycan array binding signal (z-score),[30],-0.398
same,glycan array binding signal (z-score),Neu5Gc(a2-3)Gal(b1-4)Glc,0.047
same,glycan array binding signal (z-score),[31],-0.059
same,glycan array binding signal (z-score),[32],-0.628
